One assay deals with Klebsiella pneumoniae. Conditions: Concentration 32 ug.mL-1, ASSAY_TEST Inhibition of Bacterial Growth, detection method Absorption (OD600), MEDIA CAMHB, plate type 384well, NBS, CORNING #3640, time 18 hr.
In the next assay the test system is Candida albicans. The note with it: 32 ug/mL.
A further assay relates to Cryptococcus neoformans. The note with it: Concentration 32 ug.mL-1; ASSAY_TEST Inhibition of Fungal Growth; detection method Resazurin; Absorption (OD600-OD570); plate type 384well; NBS; CORNING #3640.

Each structure is given as a SMILES string. Several values for one entry are separate records, joined by “and”; a condition that tells them apart may be missing. Equal entries are not always repeated. Entries with a potency or affinity are not part of this list.

In general, Inhibition refers to the relative decrease from the control value, in per cent. For the compound `CCOc1nc2nc3c(c(N)c2cc1C#N)CCCC3`, the Inhibition with Klebsiella pneumoniae is -2%; in the assay on Candida albicans it was 2.23%; with Cryptococcus neoformans, -62.45%.
`Cc1ccc(C2c3c(Cl)nnnc3Oc3ccc4ccccc4c32)cc1` (stereo not given): the Inhibition in the assay with Klebsiella pneumoniae is 9.62%; in the assay on Candida albicans it was 2.22%; in the assay with Cryptococcus neoformans, -3.15%.
As to `O=C(Cc1ccccc1)N/N=C/c1c[nH]c2ccccc12`, the Inhibition with Klebsiella pneumoniae is 20.21%; with Candida albicans, 3.09%; in the assay with Cryptococcus neoformans it was -2.34%.
The matching figures for `CC(=O)n1cc(/C=C2\N=C(c3ccccc3)OC2=O)c2ccccc21`: 0.98%, 1.66% and -2.55%.
The matching figures for `O=C(Cc1c[nH]c2ccccc12)NN=C1CCCCCC1`: -21.31%, 1.07% and -2.54%.
With `C#CCN(C)Cc1cc2cc(OCCCCC3CCN(Cc4ccccc4)CC3)ccc2n1C.Cl`, the Inhibition was 25.34% in the assay on Klebsiella pneumoniae, 2.11% in the assay on Candida albicans and -16.02% in the assay with Cryptococcus neoformans.
For the compound `COc1ccc(-c2c(C#N)c(=O)oc3c2ccc2ccccc23)cc1`, the Inhibition was 4.75% and -0.52% with Klebsiella pneumoniae (32 ug/mL); 2.65% and 6.62% with Candida albicans.
For the compound `CC(=O)Nc1nn(C)c2nc3nc4c(c(N)c3cc12)CCCC4`, the Inhibition in the assay on Klebsiella pneumoniae (32 ug/mL) is 12.62% and 9.74%.
Consider `C#CCN(C)c1nc(NCCCC2CCN(Cc3ccccc3)CC2)c(C#N)cc1C#N`, for which the Inhibition in the assay on Klebsiella pneumoniae is -7.79%; with Candida albicans it was 3.51%; with Cryptococcus neoformans, -58.85%.
For the compound `O=C(NN=Cc1c[nH]c2ccccc12)c1cccc2ccccc12`, the Inhibition with Klebsiella pneumoniae was 12.1%; in the assay with Candida albicans, 1.76%; with Cryptococcus neoformans, -3.56%.
With `CCOC(=O)C1=C(C)OC(N)=C(C#N)C1c1ccc(OC)c(OC)c1` (stereo not given), the Inhibition is 9.11% in the assay on Klebsiella pneumoniae, 3.32% in the assay with Candida albicans and -51.05% in the assay with Cryptococcus neoformans.
The matching figures for `C#CCN(C)Cc1cc2cc(OCc3ccc(OC)c4ncccc34)ccc2n1C`: -13.41%, 6.72% and -26.86%.
Turning to `C#CCNC.O=C(O)C(=O)O`, the Inhibition in the assay with Klebsiella pneumoniae is 9.05%; with Candida albicans, 4.18%; in the assay with Cryptococcus neoformans, -8.52%.
Consider `Cc1ccccc1-c1c(C=N)c(N)nc2c1S(=O)(=O)OC2(C)C`, for which the results for the Inhibition in the assay with Klebsiella pneumoniae, in the assay on Candida albicans and with Cryptococcus neoformans were 10.81%, -0.01% and -3.14%, respectively.
With `C#CCN(C)c1nc(N)c(C#N)cc1C#N`, the Inhibition with Klebsiella pneumoniae (32 ug/mL) is 17.2% and 7.82%.
As for `Cc1cnc(NC(=O)OC(C)(C)C)c(Br)c1`, the Inhibition is 17.7% with Klebsiella pneumoniae, -0.1% in the assay on Candida albicans and -60.78% in the assay on Cryptococcus neoformans.
As to `C#CCN(C)c1nc(NCC2CCN(Cc3ccccc3)CC2)c(C#N)c(-c2ccccc2)c1C#N.Cl`, the Inhibition in the assay with Klebsiella pneumoniae is 9.81%; in the assay on Candida albicans, -0.67%; in the assay with Cryptococcus neoformans it was 16.69%.
For `COc1ccc2c(c1)cc(CN)n2C` the same measures were 13.36%, 2.3% and -4.4%.
As to `C#CCNc1ncccn1`, the Inhibition is 20.12% in the assay with Klebsiella pneumoniae, 2.79% in the assay on Candida albicans and -63.47% in the assay with Cryptococcus neoformans.
The matching figures for `CC(C)(C)OC(=O)Nc1ccccn1`: 24.53%, 0.46% and -68.78%.
On to `C=C1CN(C)c2c(C#N)cc(C#N)c(=N)n21`, for which the Inhibition is 9.83% with Klebsiella pneumoniae, 2.03% with Candida albicans and -52.46% with Cryptococcus neoformans.
`C#CCNc1nc(NCC#C)c(C#N)cc1C#N`: the Inhibition with Klebsiella pneumoniae was -4.98%; in the assay with Candida albicans it was 3.76%; in the assay on Cryptococcus neoformans it was 23.66%.
`Cc1ccc2nc(Cl)c(/C=N/OCc3ccccc3)cc2c1`: the Inhibition is 9.15% in the assay with Klebsiella pneumoniae, 2.45% in the assay with Candida albicans and -9.27% in the assay with Cryptococcus neoformans.
For the compound `CN(C)c1nc(N)c(C#N)cc1C#N.Cl`, the Inhibition was -3.22% and 8.57% with Klebsiella pneumoniae (32 ug/mL); 3.18% and 2.67% in the assay on Candida albicans.
As for `COc1ccc(C2C(C#N)=C(N)Oc3c2ccc2ccccc32)c(OC)c1` (stereo not given), the Inhibition in the assay on Klebsiella pneumoniae was 2.23%; with Candida albicans, 0.21%; in the assay with Cryptococcus neoformans, -2.04%.
Consider `CC(C(=O)O)c1c[nH]c2ccccc12` (stereo not given), for which the Inhibition is 21.1% with Klebsiella pneumoniae, 31.5% with Candida albicans and -3.89% with Cryptococcus neoformans.
For `N#CC1=C(N)Oc2c(ccc3ccccc23)C1c1ccc(O)cc1` (stereo not given), the Inhibition was 6.16% with Klebsiella pneumoniae, 0.86% in the assay on Candida albicans and -59.36% in the assay with Cryptococcus neoformans.
On to `O=C(NCc1ccccc1)c1cc2ccccc2[nH]1`, for which the values for the Inhibition with Klebsiella pneumoniae, with Candida albicans and in the assay with Cryptococcus neoformans were 1.5%, -0.44% and -6.86%, respectively.
Regarding `COc1nc2ccc(C)cc2cc1C=O`, the figures for the Inhibition in the assay with Klebsiella pneumoniae, in the assay with Candida albicans and in the assay with Cryptococcus neoformans were -5.34%, 5.7% and -4.83%, respectively.
For the compound `COc1cccc(C2c3c(ccc4ccccc34)OC(=N)C2(Br)C#N)c1` (stereo not given), the Inhibition in the assay on Klebsiella pneumoniae (32 ug/mL) is 14.84% and 5.04%.
With `N#Cc1cc2c(N)n[nH]c2nc1N`, the Inhibition is 6.95% in the assay on Klebsiella pneumoniae, 0.04% in the assay with Candida albicans and -4.92% in the assay on Cryptococcus neoformans.
`O=C(Cc1c[nH]c2ccccc12)N/N=C/c1ccco1`: the Inhibition is 10.08% in the assay with Klebsiella pneumoniae, -1.03% in the assay on Candida albicans and -6.47% with Cryptococcus neoformans.
For `COc1cc(C2CC2(N)C(=O)O)ccc1O` (stereo not given) the same measures were 3.5%, -0.44% and -0.8%.
As to `CCOC(=O)c1cc2cc(OC(=O)Oc3ccc([N+](=O)[O-])cc3)ccc2[nH]1`, the Inhibition in the assay with Klebsiella pneumoniae was 0.96%; in the assay on Candida albicans, 0.86%; in the assay with Cryptococcus neoformans, -63.93%.
For `N#CC1=C(N)Oc2ccc3ccccc3c2C1c1ccc(O)cc1` (stereo not given) the same measures were 11.07%, 2.93% and -36.73%.
As to `CC(C)C(=O)N/N=C/c1c[nH]c2ccccc12`, the Inhibition is 19.59% in the assay on Klebsiella pneumoniae, -0.11% with Candida albicans and -5.03% in the assay on Cryptococcus neoformans.

(Values after ChEMBL document CHEMBL4513135, “CO-ADD screening of IQOG CSIS (Spain) compounds”.)
